Only some compounds are listed: those with a hit (about 15% of all), similar ones and a draw of the others.
SARS PLpro yeast – qHTS of Yeast-based Assay for SARS-CoV PLP; S. cerevisiae expressing SARS-CoV PLpro, growth rescue; Potency, µM (highest dose often 32.9 µM), for inactives: at the top dose activity, positive = growth rescue, usual class: activators; 0.19% of 330,000 active; AID 485353, 2010; calls by dose curve; note: potency is the fitted concentration of half-maximal effect; 0% is about no effect; nearly all actives have a fitted effect of over 55% in size
HCV inh – qHTS Assay for Inhibitors of Hepatitis C Virus (HCV). Huh7.5.1 HCVcc-Cre infection, luciferase reporter, 44 h. Potency, µM (highest dose often 41.8 µM), inactives show top-dose activity change, negative = inhibition, hits mostly inhibitors. 3.4% of 340,000 active. AID 651820, 2012; note: potency is the fitted concentration of half-maximal effect; % is set by controls: 0 for no effect and ±100 for the full control effect
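After 44 h co-culture of compound, cells and HCVcc-Cre (~0.5 moi), substrate is added for 15 min at room temperature and luciferase measured over 15 sec. Cells were seeded at 1,000/well and pre-cultured 4 h.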
HCMV antiviral – qHTS Assay for inhibitors of the human cytomegalovirus (HCMV); HFF cells, HCMV-luciferase reporter, 72 h; stronger effect = lower value; activity change, negative = inhibition, % at 57.5 µM; 4.5% of 410,000 active; in the data active = activity change below about -60%; inconclusive = no clear call, values can overlap the other calls; inactive = above about -39%; note: % is set by controls: 0 for no effect and ±100 for the full control effect
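Compounds were evaluated in HFFs infected with an HCMV luciferase reporter virus (MOI 1 PFU/cell). Luciferase in lysates collected 72 h post infection served as the replication measure.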
Sm TGR block – qHTS Assay for the Inhibitors of Schistosoma Mansoni Peroxiredoxins; purified TGR, DTNB reduction, TNB absorbance 405 nm; Potency, µM (doses to about 114 µM), for inactives: at the top dose activity change, negative = inhibition, most hits filed as inhibitors; 3% of 360,000 active; AID 485364, 2010; note: potency is the fitted concentration of half-maximal effect; % is set by controls: 0 for no effect and ±100 for the full control effect; nearly all actives have a fitted effect of over 60% in size
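Kinetic colorimetric format: TGR-catalysed, NADPH-driven DTNB reduction monitored via TNB absorbance. Enzyme dispensed at 20 nM; compound exposure 15 min at room temperature before reaction start.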
Pf growth 48h – Primary qHTS for delayed death inhibitors of the malarial parasite plastid, 48 hour incubation; 5.9% of 310,000 active; Potency, µM (series often up to 28.7 µM), inactives show top-dose activity change, negative = inhibition, most hits filed as inhibitors; P. falciparum luciferase growth in erythrocytes, 48 h; AID 504832, 2011; note: potency is the fitted concentration of half-maximal effect; % is set by controls: 0 for no effect and ±100 for the full control effect
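In quantitative HTS format, infected erythrocytes bearing luciferase-reporter parasites were treated for a single generation at 37 C. Luminescence after adding detection reagent served as the growth measure.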
Pf growth 96h – Primary qHTS for delayed death inhibitors of the malarial parasite plastid, 96 hour incubation | 6.9% of 320,000 active | AID 504834, 2011 | P. falciparum luciferase reporter growth, 96 h | Potency, µM (highest dose often 28.7 µM), for inactives: at the highest dose activity change, negative = inhibition, most hits filed as inhibitors; note: potency is the fitted concentration of half-maximal effect; % is set by controls: 0 for no effect and ±100 for the full control effect
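Parasite growth measured via integrated firefly luciferase reporter in P. falciparum. Infected erythrocytes at 2% hematocrit, 0.05% parasitemia final were treated 96 hours at 37 C under 5% CO2, and luminescence was read.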
The depositor's hits bear a star; ? = inconclusive; / = not tested or not shown; [ ] = dose if it differs, or a comment. Unless noted, calls come from the whole dose curve; as a rule, active = well fitted curve in the direction sought with a large enough effect; inconclusive = small, poorly fitted or top-dose-only effect, or another doubt; inactive = no such curve, though single readings can be large; an effect the other way counts as inactive or inconclusive.

SMILES	SARS PLpro yeast	HCV inh	HCMV antiviral	Sm TGR block	Pf growth 48h	Pf growth 96h
CC(C)C(c1nnnn1C(C)(C)C)N1CCN(c2cccc(Cl)c2)CC1 (stereo not given)	-12%	15%	-17	0%	?	-24%
Nc1ccn([C@@H]2O[C@H](CNCC3=CCOc4ccc(O)cc43)[C@@H](O)[C@H]2O)c(=O)n1	/	/	2	/	/	/
O=C(Nc1cccc(C(F)(F)F)c1)Nc1ccc2nc([C@@H]3O[C@H](CO)[C@@H](O)[C@H](O)[C@H]3O)[nH]c2c1	/	/	-16	/	/	/
CC(OC(=O)CCc1cc(C(C)(C)C)c(O)c(C(C)(C)C)c1)C(=O)NC1CC1 (stereo not given)	-3%	?	-17	-17%	0.47µM*	0.66µM*
Cc1ccc(NC(=S)Nc2cccc3cnccc23)cc1	-3%	-29%	31	45µM*	?	?
Cn1c(=O)c2c(nc(N3CCOCC3)n2C/C=C/c2ccccc2)n(C)c1=O	0%	-9%	-7	7%	-6%	?
CCOC(=O)c1c(C)oc(=O)c(CC)c1O	/	/	-26	/	/	/
CCN1CCN(S(=O)(=O)c2ccc(OC)c(NC(=O)c3ccccc3)c2)CC1	4%	/	-23	-25%	-4%	0%
Cc1ccc(C2CN(C)C3(C(=O)Nc4ccccc43)C23COc2ccccc2C3=O)cc1 (stereo not given)	-26%	2%	27	1%	15µM*	?
O=C1[C@H]2[C@@H](c3ccc(F)cc3)N3C(=O)N(c4cccc(Cl)c4)C(=O)[C@@]3(Cc3ccccc3)[C@H]2C(=O)N1C1CCCCC1	3%	-21%	-5	-8%	2.6µM*	12µM*
Cc1ccc(N(CC(=O)NC(C)C)C(=O)CCC(=O)Nc2ccccn2)cc1	-4%	8%	-27	-7%	21%	3.7µM*
COc1ccccc1C(c1c(O)cc(C)n(Cc2ccco2)c1=O)N1CCCCC1 (stereo not given)	/	/	-2	7.1µM*	/	/
COC(=O)Cc1[nH]n(-c2nc3ccccc3s2)c(=O)c1C(C)=Nc1ccc(C)cc1	-1%	-15%	-78*	-8%[57.1 µM]	-32%	7%
CCOc1cc(/C=N/NC(=O)c2ccc(=O)n(C)c2)ccc1O	-1%	7%	-15	9%	21%	3.3µM*
O=[N+]([O-])c1cccc(/C=N/N=C\c2ccccc2)c1	-4%	1%	47	-4%	-10%	13µM*
Cc1ccc(NC(=S)NCC23C=CC(O2)C2C(=O)N(c4ccc(C)cc4)C(=O)C23)cc1 (stereo not given)	-85%	-14%	27	5µM*	?	?
CC1=C(C(=O)Nc2ccccc2C)C(c2ccc(C)o2)C2=C(CCCC2=O)N1 (stereo not given)	-2%	7%	-1	?	2%	/
O=C(COc1ccc(S(=O)(=O)NC2CCCCC2)cc1)N1CCN(c2cccc(Cl)c2)CC1	1%	7.1µM*	-91*	1%	?	/
Cc1noc(C(=O)Nc2cc(Cl)ccc2O)c1Cl	-6%	?	30	13%	5.2µM*	19%
COC(=O)c1ccc(S(=O)(=O)N(C2CCCCC2)C2CCCCC2)n1C	-1%	13%	-4	10%	10µM*	?
CC(=O)Nc1ccc(S(=O)(=O)NC2=C(N3CCN(C)CC3)C(=O)c3ccccc3C2=O)cc1	-1%	-26%	-33	?	?	?
Cc1cccc(-c2csc(N3CCC(C(N)=O)CC3)n2)c1	/	/	/	/	?	14%
Cc1nnc(N(CCC#N)CCC#N)s1	0%	24%	-72*	2%	3%	92%
O=C(C[n+]1cccc(CNC(=O)c2ccc(OC(F)F)cc2)c1)Nc1ccc(F)cc1	-8%	16%	23	-2%	8.3µM*	0.74µM*
Cc1cc(C)c(NC(=O)Cn2c(=O)n(Cc3ccc(C(=O)NCc4ccco4)cc3)c(=O)c3sccc32)c(C)c1	/	/	-76*	-1%	/	/
SMILES	SARS PLpro yeast	HCV inh	HCMV antiviral	Sm TGR block	Pf growth 48h	Pf growth 96h
NNc1ccc(S(=O)(=O)N2CCCCC2)cn1	0%	?	-24	4%	?	5%
Cc1ccc(CNc2nc(N)c([N+](=O)[O-])c(NCCO)n2)cc1	0%	?	10	21%	?	8.3µM*
CN(C)S(=O)(=O)c1ccc(Cl)c(NC(=O)CN2CCCC2)c1	5%	?	11	-5%	16%	23%
COc1ccc(C2C3=C(CC(C)(C)CC3=O)N(C)C3=C2C(=O)CC(C)(C)C3)cc1	-1%	-8%	6	3%	-15%	?
COc1ccc(CCCc2nnc(SCC(=O)NN)o2)c(C)c1	-1%	-2%	-8	12%	?	3%
Cn1c2ccccc2c2cc(/C=N/NC(=O)c3cc(O)ccc3O)ccc21	-6%	10µM*	16	?	?	?
CCOC(=O)c1c(C)[nH]c(C)c1C(=O)COC(=O)/C=C/c1cccc(F)c1	14%	-24%	47	-29%	?	?
COc1ccccc1N1CCN(C2C(=O)Nc3ccccc3-n3nnnc32)CC1 (stereo not given)	/	/	7	/	/	/
COc1ccc(CN(C(=O)/C=C/C(=O)c2ccc(OC)cc2O)C(C(=O)NC2CCCCC2)c2ccncc2)cc1 (stereo not given)	-42%	-25%	-84*	-5%	12µM*	6%
CCOc1ccc(CCNC(=O)CCS(=O)(=O)c2ccc(Br)cc2)cc1OCC	1%	-25%	-28	-1%	-7%[0.00184 µM]	-8%
Cc1nc(-c2ccc(C)c(N3CCN(C(=O)Nc4cccc(Cl)c4C)CC3)c2)no1	/	/	-88*	3%	/	/
CCSc1nc2sc3c(c2c(=O)n1-c1ccccc1)CCN(C)C3	-2%	?	0	-5%	3.3µM*	82%
COc1ccc(NC(=O)CSc2nc(N)c(NC(=O)c3ccccc3F)c(=O)[nH]2)cc1	1%	/	-1	-18%	22%	67%
CC(=O)Nc1ccc(NC(=O)C(NS(=O)(=O)c2ccc(Br)s2)c2ccccc2)cc1 (stereo not given)	/	/	2	10%	/	/
NC(=O)C1CCN(C(=S)c2ccc(-c3ccc(Br)cc3)o2)CC1	1%	-12%	61	-29%	170%	-32%
COc1cccc(CNC(=O)Cc2csc(NC(=O)Nc3ccccc3OC)n2)c1	2%	5.6µM*	-17	0%	?	?
Cc1c(Cl)cccc1NC(=O)C(=O)NCCc1csc(-c2cccc(F)c2)n1	/	/	-10	-1%	/	/
CCOC(=O)c1sc(NC(=S)NC(=O)c2ccccc2)c(C(=O)OCC)c1C	-7%	?	-15	-1%	19%	30%
